Data: PubChem BioAssay AID2606 (The Scripps Research Institute Molecular Screening Center, 2010)
In all, about 320,000 compounds went through this assay and about 160 (0.05%) were called active. Many of the other results were omitted from the sample, so actives are more common in it than they were. A number with no mark means an inactive call. Cut-off read from the data, not from the text of the source: active = inhibition above about 38%; inactive = the rest.

Each molecule was assayed against Serine protease Rv3671c (Mycobacterium tuberculosis (strain ATCC 25618 / H37Rv)) (UniProt P9WHR9) (assay: Rv3671c serine protease inhibitors, primary screen, biochemical, fluorescence polarization, M. tuberculosis H37Rv (AID 2606;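 note: extracellular domain of Rv3671c used as enzyme; 0% = enzyme with DMSO and 100% = no enzyme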)). Conditions: at 5.96 µM; hits give high values.
Sequence of Serine protease Rv3671c (Mycobacterium tuberculosis (strain ATCC 25618 / H37Rv)) (P9WHR9 whole entry, looked up, the tested form may be a part): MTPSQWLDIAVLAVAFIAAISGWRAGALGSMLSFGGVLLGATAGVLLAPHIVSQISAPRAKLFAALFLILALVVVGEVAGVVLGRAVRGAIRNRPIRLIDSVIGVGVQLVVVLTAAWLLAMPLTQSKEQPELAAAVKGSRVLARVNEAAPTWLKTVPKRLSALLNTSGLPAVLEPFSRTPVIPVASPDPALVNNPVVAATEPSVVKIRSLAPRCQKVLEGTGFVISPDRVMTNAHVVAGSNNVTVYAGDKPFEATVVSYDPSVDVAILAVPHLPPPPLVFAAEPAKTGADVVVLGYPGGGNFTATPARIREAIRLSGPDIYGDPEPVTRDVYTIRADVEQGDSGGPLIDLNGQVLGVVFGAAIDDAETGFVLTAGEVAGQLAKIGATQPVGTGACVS

Row | Structure (SMILES) | inhibition
1 | CC1CCCN(C(C(=O)Nc2ccc(C(C)C)cc2)c2ccc3c(c2)OCO3)C1 (stereo not given) | 2.73%
2 | COCCN(C(=O)CSCc1ccc(C)cc1)c1c(N)n(CC(C)C)c(=O)[nH]c1=O | 8.34%
3 | CCCCc1cc2c(s1)CCCC/C2=N/O | -4.78%
4 | CCN(CC)CCCN=C(N)N | 1.64%
5 | O=C1CN(C(=O)COc2c(Cl)cccc2Cl)c2ccccc2N1 | 0.62%
6 | Cc1cnc(C(=O)N2CCCC(C(=O)c3ccc(C(F)(F)F)cc3)C2)cn1 (stereo not given) | -4.62%
7 | CSc1ccc(C(=O)C2CCCN(C(=O)c3ccc(C)nc3)C2)cc1 (stereo not given) | 1.04%
8 | COc1ccccc1Nc1nnc(SC(C)C(=O)NC2CC2)s1 (stereo not given) | 6.85%
9 | CCn1c(SCC(=O)Nc2ccc(Br)cc2)nc2sc3c(c2c1=O)CCN(C)C3 | -7.34%
10 | CSc1nc2ccccc2cc1/C=C(\C#N)c1ccc(Cl)cc1Cl | 3.83%
11 | Cc1ccc(-c2ccnc3nc(Sc4ncc(C(F)(F)F)cc4Cl)nn23)cc1 | -7.05%
12 | CC(C)(C)S(=O)(=O)c1ccccc1-c1noc(-c2ccccc2)c1C(N)=O | 8.18%
13 | COc1ccc(/C=C/C(=O)NC(=S)NN2CCCCC2c2cccnc2)cc1 (stereo not given) | -0.41%
14 | C=C(C)C(=O)Nc1cccc(C2=NOC3(C2)C[C@H](C(N)=O)N(C(=O)C(c2ccccc2)c2ccccc2)C3)c1 (stereo not given in full) | -1.51%
15 | CC(O)CN(Cc1ccc(Cl)cc1)CC(C)O (stereo not given) | 6.26%
16 | CCS(=O)(=O)N1Cc2ccccc2CC1C(=O)Nc1nc2ccc(F)cc2s1 (stereo not given) | -18.8%
17 | Cc1noc(C)c1NC(=O)Nc1ccc2c(c1)C(=O)N([C@H](C)CO)C[C@H](C)[C@@H](CN(C)C(=O)Nc1ccc(C(F)(F)F)cc1)O2 | 0.65%
18 | CN=C1C=C/C(=N/N=c2\ccn(O)cc2C)C=C1C | -17.4%
19 | CCc1cccc(NC(=O)CCCN2C(=O)C(c3ccccc3)Oc3cccnc32)c1 (stereo not given) | -9.9%
20 | Cc1cc(NC(=O)CCC(=O)N(Cc2ccccc2)C(C(=O)NC2CCCC2)c2ccc(C)o2)no1 (stereo not given) | -5.73%
21 | C/C(=N/NS(=O)(=O)c1ccccc1)c1ccc(NC(=O)C(F)(F)F)cc1 | -8.65%
22 | CCC(C)[C@H](NC(=O)N1c2ccccc2NC(=O)[C@@H]1C(C)C)C(=O)N[C@@H](Cc1ccccc1)C(=O)O (stereo not given in full) | 6.36%
23 | O=C(NC1CC1)C1=C[C@H](c2coc3ccccc3c2=O)C[C@H](OCCCCO)O1 | 2.33%

Row | Structure (SMILES) | inhibition
24 | Cc1ccc(S(=O)(=O)NC(=O)COc2ccccc2C)cc1 | 7.88%
25 | N#C/C=C\Oc1ccc(Cl)cc1N | -2.18%
26 | Cc1ccc(-n2c(SCC(=O)Nc3ncc(Cl)cc3Cl)nc3ccccc32)cc1 | -17.4%
27 | Cn1nnnc1SCC(=O)NNC(=O)c1ccc(Br)cc1 | -1.13%
28 | COC(=O)c1cccc(N(CC(=O)NCC2CCCO2)C(=O)CCC(=O)Nc2cc(C)on2)c1 (stereo not given) | -6.9%
29 | CCCCN(CCCC)C(=O)CCS(=O)(=O)c1ccc2c(c1)n(C)c(=O)c(=O)n2C | -1.54%
30 | CN=C(c1ccccc1)c1c(C)cccc1C | 10.9%
31 | C=CCN1CCN(C(=O)CCCc2ccccc2)CC1 | -7.87%
32 | COc1cc(C(=O)NCc2ccncc2)cc(Br)c1OCc1ccccc1 | -8.67%
33 | NNC(=O)c1cnn(-c2ccccc2)c1C(F)(F)F | 2.2%
34 | CCOC(=O)C1CCN(S(=O)(=O)c2ccc3c(c2)N(C(C)=O)CCO3)CC1 | 2.87%
35 | C/C(=N\NC(=O)NC1CCCCC1)c1ccc(OC(F)F)cc1OC(F)F | -2.17%
36 | O=C(Nc1ccccc1C(=O)O)c1ccc(N2C(=O)C3CC=CCC3C2=O)cc1 (stereo not given) | -4.79%
37 | COP1(=O)C[C@@H](O)[C@@H](O)[C@@H](COCc2ccccc2)O1 (stereo not given in full) | -2.74%
38 | CC1CC(=NNC(=O)C2COc3ccccc3O2)CC(C)(C)C1 (stereo not given) | -11%
39 | CC(Sc1nnc(-c2cccs2)n1C1CC1)C(=O)NCC1CCCO1 (stereo not given) | 3.19%
40 | CC(C)(C)NS(=O)(=O)NC(=O)C1=C(N2CCCC2)COC1=O | -1.86%
41 | CC(=O)N1Cc2ccccc2CC1C(=O)O (stereo not given) | -1.84%
42 | Cn1sc(=O)c2cc(S(=O)(=O)NC3CC3)ccc21 | -8.37%
43 | Cc1c(Br)c([N+](=O)[O-])nn1CC(=O)Nc1sc2c(c1C(=O)OC(C)C)CCC(C)C2 (stereo not given) | -2.96%
44 | CC1(c2ccccc2)NC(=O)N(CC(=O)N2CC(=O)Nc3ccccc32)C1=O (stereo not given) | -3.96%
45 | CC(=O)N1CCc2c(sc(NC(=O)CCS(=O)(=O)c3ccc(C)cc3)c2C(N)=O)C1 | 8.49%
46 | Cc1ccc2c(c1)N(CCCC(=O)NCc1cccnc1)C(=O)CO2 | 5.63%

Row | Structure (SMILES) | inhibition
47 | Nc1nc(-c2sc3nc4c(cc3c2N)CCCC4)nc(N2CCOCC2)n1 | -3.34%
48 | COCCn1c(N)c(NCc2ccccc2)c(=O)[nH]c1=O | -10.5%
49 | COc1ccc(Cn2c(O)c(/C=C3/C=CC=N3)c(=O)[nH]c2=O)cc1 | -6.46%
50 | CC(=O)c1ccc(N2CCN(C(=O)CCNC(=O)Cn3ccc4ccccc4c3=O)CC2)cc1 | -8.01%
51 | O=C1NC[C@@H](Cc2ccc(O)cc2)N(CCc2cccc(F)c2)C1=O | 5.74%
52 | CCN1CC=C2C(C#N)=C(N)C(C#N)(C#N)[C@H](c3ccoc3)[C@H]2C1 | 3.86%
53 | COCCn1c(SCC(=O)c2[nH]c(C)c(C(C)=O)c2C)nc2ccccc2c1=O | 1.17%
54 | O=C(O)c1ccn(COc2ccc(Br)cc2)n1 | 5.52%
55 | COCc1c(C(=O)OCC(=O)Nc2ccc(OC(F)F)cc2)oc2ccccc12 | -1.7%
56 | CCn1c(=O)cc(SCC(=O)NCCC2=CCCCC2)c2ccccc21 | 3.21%
57 | COc1ccc(SC[C@H](Cc2ccccc2)N2CCN(CCc3ccccc3)CCC2=O)cc1 | 1.82%
58 | CCC(C)CCN1CCN=C1N(C)C (stereo not given) | -3.18%
59 | C[C@@H](C(=O)Nc1ccc2ccccc2c1)[C@@H]1C[C@@]1(C)[C@@H](NC(=O)c1cccnc1)c1ccccc1 | -17.9%
60 | O=C(COc1ccc(-c2ccccc2)cc1)NN=C1CCCC1 | -4.38%
61 | Cc1ccc(Cl)cc1NC(=O)C1CCN(S(C)(=O)=O)CC1 | 5.08%
62 | CCCCCCCNc1nc(Cl)nc(NCCO)n1 | 1.57%
63 | CC(C(=O)N1CCN(c2ccccc2F)CC1)c1ccc([N+](=O)[O-])cc1 (stereo not given) | 7.31%
64 | O=C(NCCN1CCOC1=O)C1CCC(=O)N(CCc2ccc(Cl)cc2)C1 (stereo not given) | -0.05%
65 | OC(c1ccccc1)c1nccn1Cc1ccccc1 (stereo not given) | 0.91%
66 | Fc1ccccc1CCNc1nnnn1-c1ccccc1 | -6.29%
67 | CC(C)CCNC(=O)c1cccnc1Sc1ccccc1 | -12.3%
68 | CC(Sc1nnc(Cc2ccc([N+](=O)[O-])cc2)o1)C(N)=O (stereo not given) | -0.21%
69 | CCc1ccc(N(C(=O)c2csnn2)C(C(=O)NC2CCCCC2)c2cccnc2)cc1 (stereo not given) | -1.12%

Row | Structure (SMILES) | inhibition
70 | CCN(CC)c1ccc(C2C3CCCCC3(O)CCN2CC(=O)Nc2ccccc2)cc1 (stereo not given) | 5.48%
71 | Cc1ccccc1CSc1nnc(CCCCCNC(=O)OC(C)(C)C)o1 | -2.88%
72 | Cc1cc(F)ccc1S(=O)(=O)Nc1ncnc2scc(-c3ccc(F)cc3)c12 | -10.2%
73 | O=C(Nc1sc2c(c1-c1nc3ccccc3[nH]1)CCCC2)C1CC1 | -3.57%
74 | COc1ccc(/C=N/N=C/c2c[nH]c(=O)c(C#N)c2Nc2ccccc2)cc1 | -1.73%
75 | O=C(COC(=O)c1ccc(S(=O)(=O)N2CCc3ccccc3C2)cc1)NC(=O)NCc1ccco1 | -44.5%
76 | CCOc1ccccc1NC(=O)C1CCCN(S(=O)(=O)c2ccccc2)C1 (stereo not given) | -17.1%
77 | COc1ccccc1C(=O)Nc1ccc(OCC(=O)N2CCCCC2)cc1 | -8.76%
78 | CCO[C@@H]1OC(C(=O)NC2CC2)=C[C@H](C)[C@H]1CCCO | 3.42%
79 | C=C1C2C[C@H](O)C(C)(C)[C@@]2(O)[C@H](O)C[C@]23C[C@@](C)(O)[C@H](CC[C@H]12)[C@H]3O (stereo not given in full) | 8.16%
80 | CN(C)CC(C)(C)CNC(=O)c1cc(Br)cc(Br)c1O | 9.55%
81 | CCCc1nc2ccccc2c(C(=O)OCc2nnc(-c3cc(OC)c(OC)c(OC)c3)o2)c1CC | -9.57%
82 | Cc1cc(NC(=O)CN2C(=O)NC(CC(C)C)C2=O)no1 (stereo not given) | 2.81%
83 | CN(C)C(=O)N=NC(=O)N(C)C | -1.83%
84 | CCn1ncc(CNC(=O)C2(C)CC2(Br)Br)c1C (stereo not given) | -2.88%
85 | CS(=O)(=O)c1ccccc1C(=O)Nc1ccc2sccc2c1 | -4.05%
86 | CC(c1nnc(SCC(=O)Nc2sccc2C#N)n1-c1ccc(Cl)cc1)N(C)C (stereo not given) | 3.82%
87 | COCCNc1nc2nonc2nc1N1CCCC1c1nccs1 (stereo not given) | -4.76%
88 | O=C(NCc1ccccc1)c1ccc(CNc2c(N3CCCC3)c(=O)c2=O)cc1 | 3.23%
89 | CN(Cc1ccccc1)C(=O)COC(=O)c1ccccc1Nc1ccccc1 | -5.06%
90 | O=C(c1ccccc1F)N1CCN(S(=O)(=O)c2ccc(Br)cc2)CC1 | -4.63%
